# Measurements taken from article PMC7862700, “An all-to-all approach to the identification of sequence-specific readers for epigenetic DNA modifications on cytosine”.
# Tests used:
# Test in all cases: DAPPL (digital affinity profiling via proximity ligation, sequencing); 10 mM Tris-HCl pH 7.5, 50 mM NaCl, 1 mM DTT, 4% glycerol, room temperature, 30 min; GST-TFs on glutathione beads, 16-mer random dsDNA library, 0.1% formaldehyde crosslink after washing; high values mean tight binding
# FEV = biological target: T1, FEV (Homo sapiens, UniProt Q99581 1-238); details: protein: recombinant; tags: N-terminal GST; dsDNA, one strand shown
# T1 sequence: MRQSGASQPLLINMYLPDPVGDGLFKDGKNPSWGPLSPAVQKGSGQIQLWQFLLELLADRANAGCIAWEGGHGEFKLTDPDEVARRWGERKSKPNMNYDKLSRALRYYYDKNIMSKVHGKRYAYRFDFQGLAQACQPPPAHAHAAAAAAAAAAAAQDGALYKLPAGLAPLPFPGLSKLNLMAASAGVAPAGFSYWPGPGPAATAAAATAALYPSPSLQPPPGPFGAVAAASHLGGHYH
# Method in brief: (§1)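 GST fusions of human transcription factors were expressed in yeast and captured with glutathione beads. Once given DNA barcodes and pooled alongside a tag-only sample, they were incubated for 30 min at room temperature with 200 nmole of a random double-stranded 16-mer DNA library in Tris/NaCl/DTT/glycerol buffer, then washed, crosslinked (0.1% formaldehyde), proximity-ligated, PCR-amplified and sequenced on an Illumina NextSeq500. The binding signal of each hexamer is its read frequency for a factor divided by its frequency for the tag-only sample.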
# ETV5 = ETV5 (Homo sapiens, UniProt P41161 1-510); details: protein: recombinant; tags: N-terminal GST; dsDNA, one strand shown
# Method in brief: as §1
# HSF1 = HSF1 (Homo sapiens, UniProt Q00613 1-529); details: protein: recombinant; tags: N-terminal GST; chain copies: 3; dsDNA, one strand shown
# Method in brief: as §1
# SPIC = biological target: T2, SPIC (Homo sapiens, UniProt Q8N5J4 1-248); details: protein: recombinant; tags: N-terminal GST; dsDNA, one strand shown
# T2 sequence: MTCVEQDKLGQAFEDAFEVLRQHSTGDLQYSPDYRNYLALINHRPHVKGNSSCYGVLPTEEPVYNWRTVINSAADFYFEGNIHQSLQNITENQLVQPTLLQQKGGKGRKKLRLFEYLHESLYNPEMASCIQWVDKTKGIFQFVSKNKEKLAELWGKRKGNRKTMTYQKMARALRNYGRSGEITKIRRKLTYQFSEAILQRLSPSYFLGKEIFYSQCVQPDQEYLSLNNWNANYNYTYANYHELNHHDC
# Method in brief: as §1
# ELF4 = ELF4 (Homo sapiens, UniProt Q99607 1-663); details: protein: recombinant; tags: N-terminal GST; dsDNA, one strand shown
# Method in brief: as §1
# ELK4 = biological target: T3, ELK4 (Homo sapiens, UniProt P28324-2 1-405); details: protein: recombinant; tags: N-terminal GST; dsDNA, one strand shown
# T3 sequence: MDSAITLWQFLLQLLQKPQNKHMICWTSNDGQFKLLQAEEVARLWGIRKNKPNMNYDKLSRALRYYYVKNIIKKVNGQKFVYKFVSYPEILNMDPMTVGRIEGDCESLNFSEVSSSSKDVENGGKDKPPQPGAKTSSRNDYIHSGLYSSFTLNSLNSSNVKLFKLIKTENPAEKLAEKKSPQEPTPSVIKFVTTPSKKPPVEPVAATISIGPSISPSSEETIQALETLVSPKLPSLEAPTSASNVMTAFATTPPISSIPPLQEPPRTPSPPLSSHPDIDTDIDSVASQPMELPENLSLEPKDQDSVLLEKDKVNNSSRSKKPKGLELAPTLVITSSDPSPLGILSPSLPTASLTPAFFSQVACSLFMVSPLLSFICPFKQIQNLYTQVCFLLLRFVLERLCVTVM
# Method in brief: as §1
# ETV2 = biological target: T4, ETV2 (Homo sapiens, UniProt O00321 1-342); details: protein: recombinant; tags: N-terminal GST; dsDNA, one strand shown
# T4 sequence: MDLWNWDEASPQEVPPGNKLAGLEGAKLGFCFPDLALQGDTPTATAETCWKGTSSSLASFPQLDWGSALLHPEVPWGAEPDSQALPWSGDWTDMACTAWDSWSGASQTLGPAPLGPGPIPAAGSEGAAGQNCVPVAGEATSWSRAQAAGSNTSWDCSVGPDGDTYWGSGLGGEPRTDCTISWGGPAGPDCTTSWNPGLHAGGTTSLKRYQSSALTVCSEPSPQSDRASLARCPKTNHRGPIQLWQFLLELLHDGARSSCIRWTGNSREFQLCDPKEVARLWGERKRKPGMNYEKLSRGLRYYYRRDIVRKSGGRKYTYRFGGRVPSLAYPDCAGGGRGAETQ
# Method in brief: as §1
# ELF3 = biological target: T5, ELF3 (Homo sapiens, UniProt P78545 1-371); details: protein: recombinant; tags: N-terminal GST; dsDNA, one strand shown
# T5 sequence: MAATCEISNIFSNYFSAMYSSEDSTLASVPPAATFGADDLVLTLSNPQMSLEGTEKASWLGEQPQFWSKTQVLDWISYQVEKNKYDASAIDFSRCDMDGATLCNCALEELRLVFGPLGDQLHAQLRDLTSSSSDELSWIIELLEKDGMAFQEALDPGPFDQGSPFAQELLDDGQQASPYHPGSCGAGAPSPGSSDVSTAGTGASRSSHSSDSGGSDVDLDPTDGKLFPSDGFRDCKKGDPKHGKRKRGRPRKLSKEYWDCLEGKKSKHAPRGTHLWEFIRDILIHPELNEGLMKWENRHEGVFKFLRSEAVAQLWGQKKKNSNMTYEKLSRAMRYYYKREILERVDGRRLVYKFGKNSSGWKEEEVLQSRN
# Method in brief: as §1
# CRX = CRX (Homo sapiens, UniProt O43186 1-299); details: protein: recombinant; tags: N-terminal GST; dsDNA, one strand shown
# Method in brief: as §1
# ETV1 = ETV1 (Homo sapiens, UniProt P50549 1-477); details: protein: recombinant; tags: N-terminal GST; dsDNA, one strand shown
# Method in brief: as §1
# ERF = biological target: T6, ERF (Homo sapiens, UniProt P50548 1-548); details: protein: recombinant; tags: N-terminal GST; dsDNA, one strand shown
# T6 sequence: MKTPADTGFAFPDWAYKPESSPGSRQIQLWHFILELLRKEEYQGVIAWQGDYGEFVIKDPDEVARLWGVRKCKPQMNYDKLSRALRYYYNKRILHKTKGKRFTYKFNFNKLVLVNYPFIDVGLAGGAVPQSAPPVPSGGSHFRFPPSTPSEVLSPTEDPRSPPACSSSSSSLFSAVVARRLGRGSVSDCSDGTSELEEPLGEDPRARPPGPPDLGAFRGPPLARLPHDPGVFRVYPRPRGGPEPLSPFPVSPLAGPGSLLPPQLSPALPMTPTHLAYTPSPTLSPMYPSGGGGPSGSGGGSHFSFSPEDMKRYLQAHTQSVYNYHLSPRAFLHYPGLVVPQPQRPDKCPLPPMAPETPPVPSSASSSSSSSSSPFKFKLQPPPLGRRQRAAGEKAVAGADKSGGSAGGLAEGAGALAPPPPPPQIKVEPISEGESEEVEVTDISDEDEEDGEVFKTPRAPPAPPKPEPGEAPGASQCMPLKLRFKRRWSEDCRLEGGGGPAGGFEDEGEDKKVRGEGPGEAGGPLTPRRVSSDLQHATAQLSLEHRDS
# Method in brief: as §1
# ETV3L = biological target: T7, ETV3L (Homo sapiens, UniProt Q6ZN32 1-361); details: protein: recombinant; tags: N-terminal GST; dsDNA, one strand shown
# T7 sequence: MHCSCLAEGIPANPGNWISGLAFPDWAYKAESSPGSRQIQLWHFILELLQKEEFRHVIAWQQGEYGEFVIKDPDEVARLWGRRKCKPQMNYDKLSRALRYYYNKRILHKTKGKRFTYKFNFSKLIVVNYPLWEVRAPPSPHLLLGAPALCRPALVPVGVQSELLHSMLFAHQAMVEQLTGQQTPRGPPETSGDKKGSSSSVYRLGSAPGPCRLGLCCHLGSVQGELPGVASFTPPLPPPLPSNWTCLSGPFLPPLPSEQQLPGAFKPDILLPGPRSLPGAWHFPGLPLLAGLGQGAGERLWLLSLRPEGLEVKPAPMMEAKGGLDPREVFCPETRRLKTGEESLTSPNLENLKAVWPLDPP
# Method in brief: as §1
# ETS2 = biological target: T8, ETS2 (Homo sapiens, UniProt P15036 1-469); details: protein: recombinant; tags: N-terminal GST; dsDNA, one strand shown
# T8 sequence: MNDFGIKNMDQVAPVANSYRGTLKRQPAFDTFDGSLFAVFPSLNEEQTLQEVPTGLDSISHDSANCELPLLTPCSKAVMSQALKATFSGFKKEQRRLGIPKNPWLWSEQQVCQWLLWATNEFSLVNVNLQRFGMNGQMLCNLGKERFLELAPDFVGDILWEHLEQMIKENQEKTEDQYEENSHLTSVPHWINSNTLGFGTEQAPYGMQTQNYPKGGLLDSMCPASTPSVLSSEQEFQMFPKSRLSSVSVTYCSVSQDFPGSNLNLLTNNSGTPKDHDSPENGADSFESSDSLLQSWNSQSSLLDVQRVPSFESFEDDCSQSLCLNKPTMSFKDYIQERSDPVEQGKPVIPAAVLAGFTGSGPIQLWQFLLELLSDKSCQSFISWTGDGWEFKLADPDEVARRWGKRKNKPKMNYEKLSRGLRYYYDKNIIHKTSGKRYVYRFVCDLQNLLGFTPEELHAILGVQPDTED
# Method in brief: as §1
# SPDEF = biological target: T9, SPDEF (Homo sapiens, UniProt O95238 1-335); details: protein: recombinant; tags: N-terminal GST; dsDNA, one strand shown
# T9 sequence: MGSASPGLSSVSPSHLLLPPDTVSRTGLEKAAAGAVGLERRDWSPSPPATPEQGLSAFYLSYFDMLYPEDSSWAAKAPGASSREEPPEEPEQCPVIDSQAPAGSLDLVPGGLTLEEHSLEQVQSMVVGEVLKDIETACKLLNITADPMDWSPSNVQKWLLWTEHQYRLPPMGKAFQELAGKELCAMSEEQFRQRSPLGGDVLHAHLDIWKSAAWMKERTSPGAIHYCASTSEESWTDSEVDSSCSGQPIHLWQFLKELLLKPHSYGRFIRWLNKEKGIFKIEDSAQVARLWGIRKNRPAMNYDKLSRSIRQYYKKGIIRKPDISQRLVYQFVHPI
# Method in brief: as §1
# ETV7 = biological target: T10, ETV7 (Homo sapiens, UniProt Q9Y603 1-341); details: protein: recombinant; tags: N-terminal GST; dsDNA, one strand shown
# T10 sequence: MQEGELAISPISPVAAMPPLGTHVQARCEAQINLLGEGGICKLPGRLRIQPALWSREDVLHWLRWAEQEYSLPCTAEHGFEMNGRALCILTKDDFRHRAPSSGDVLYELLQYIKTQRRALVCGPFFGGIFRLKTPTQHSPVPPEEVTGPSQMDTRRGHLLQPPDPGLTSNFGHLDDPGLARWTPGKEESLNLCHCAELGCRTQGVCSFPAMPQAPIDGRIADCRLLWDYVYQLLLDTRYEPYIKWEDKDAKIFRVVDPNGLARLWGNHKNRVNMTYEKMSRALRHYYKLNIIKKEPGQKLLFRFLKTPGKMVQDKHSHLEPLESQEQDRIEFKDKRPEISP
# Method in brief: as §1
# ELF5 = biological target: T11, ELF5 (Homo sapiens, UniProt Q9UKW6-2 1-255); details: protein: recombinant; tags: N-terminal GST; dsDNA, one strand shown
# T11 sequence: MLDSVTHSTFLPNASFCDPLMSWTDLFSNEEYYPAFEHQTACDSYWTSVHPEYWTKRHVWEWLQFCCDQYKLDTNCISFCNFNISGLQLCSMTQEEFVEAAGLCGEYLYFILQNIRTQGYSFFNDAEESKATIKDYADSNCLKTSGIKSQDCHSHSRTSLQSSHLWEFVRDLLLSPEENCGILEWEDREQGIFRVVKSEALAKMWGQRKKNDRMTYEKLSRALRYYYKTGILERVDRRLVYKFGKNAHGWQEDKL
# Method in brief: as §1
# ETV3 = biological target: T12, ETV3 (Homo sapiens, UniProt P41162-2 1-143); details: protein: recombinant; tags: N-terminal GST; dsDNA, one strand shown
# T12 sequence: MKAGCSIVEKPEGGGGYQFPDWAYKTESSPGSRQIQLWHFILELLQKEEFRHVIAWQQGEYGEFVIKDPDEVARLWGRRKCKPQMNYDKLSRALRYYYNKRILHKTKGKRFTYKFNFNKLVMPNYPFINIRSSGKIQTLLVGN
# Method in brief: as §1
# ETV6 = ETV6 (Homo sapiens, UniProt P41212 1-452); details: protein: recombinant; tags: N-terminal GST; dsDNA, one strand shown
# Method in brief: as §1
# ETV5, sequence (P41161 whole entry): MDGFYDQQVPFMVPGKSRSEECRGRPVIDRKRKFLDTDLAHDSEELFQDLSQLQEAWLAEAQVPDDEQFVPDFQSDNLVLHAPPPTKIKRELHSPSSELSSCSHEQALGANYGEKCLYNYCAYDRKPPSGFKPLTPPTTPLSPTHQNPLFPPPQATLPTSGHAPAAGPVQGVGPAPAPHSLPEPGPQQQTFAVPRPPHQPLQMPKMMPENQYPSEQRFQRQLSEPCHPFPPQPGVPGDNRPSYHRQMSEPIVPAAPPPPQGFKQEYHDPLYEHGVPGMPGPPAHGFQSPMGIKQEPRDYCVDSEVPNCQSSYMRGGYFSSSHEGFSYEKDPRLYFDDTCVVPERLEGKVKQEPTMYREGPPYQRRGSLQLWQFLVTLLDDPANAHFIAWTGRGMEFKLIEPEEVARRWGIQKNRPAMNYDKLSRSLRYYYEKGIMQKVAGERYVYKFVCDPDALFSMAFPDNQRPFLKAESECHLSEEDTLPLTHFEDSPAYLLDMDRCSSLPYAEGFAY
# ETV6, sequence (P41212 whole entry): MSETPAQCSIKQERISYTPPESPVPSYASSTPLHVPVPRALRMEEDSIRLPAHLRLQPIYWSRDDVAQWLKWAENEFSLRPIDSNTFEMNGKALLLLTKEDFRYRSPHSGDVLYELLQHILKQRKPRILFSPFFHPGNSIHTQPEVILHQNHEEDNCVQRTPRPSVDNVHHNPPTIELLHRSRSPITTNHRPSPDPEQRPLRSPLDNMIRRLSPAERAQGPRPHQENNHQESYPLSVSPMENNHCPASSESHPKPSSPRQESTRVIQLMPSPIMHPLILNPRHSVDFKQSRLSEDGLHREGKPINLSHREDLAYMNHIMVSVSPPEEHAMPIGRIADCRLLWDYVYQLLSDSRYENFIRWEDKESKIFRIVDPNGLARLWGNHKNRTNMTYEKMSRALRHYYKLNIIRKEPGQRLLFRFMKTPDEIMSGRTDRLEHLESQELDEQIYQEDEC
# HSF1, sequence (Q00613 whole entry): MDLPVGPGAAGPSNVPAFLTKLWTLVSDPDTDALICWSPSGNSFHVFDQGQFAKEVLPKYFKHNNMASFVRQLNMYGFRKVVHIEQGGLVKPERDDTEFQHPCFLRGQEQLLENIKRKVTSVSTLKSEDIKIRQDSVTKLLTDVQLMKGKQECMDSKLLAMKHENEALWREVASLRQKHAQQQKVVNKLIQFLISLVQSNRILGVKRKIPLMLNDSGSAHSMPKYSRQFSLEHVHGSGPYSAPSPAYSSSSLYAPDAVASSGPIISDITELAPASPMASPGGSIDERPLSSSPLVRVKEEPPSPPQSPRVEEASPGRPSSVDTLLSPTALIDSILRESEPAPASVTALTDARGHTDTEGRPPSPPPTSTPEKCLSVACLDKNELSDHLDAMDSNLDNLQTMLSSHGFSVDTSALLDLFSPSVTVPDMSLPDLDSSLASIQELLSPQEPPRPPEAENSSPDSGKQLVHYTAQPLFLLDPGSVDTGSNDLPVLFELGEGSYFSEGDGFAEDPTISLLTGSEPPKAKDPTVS
# ELF4, sequence (Q99607 whole entry): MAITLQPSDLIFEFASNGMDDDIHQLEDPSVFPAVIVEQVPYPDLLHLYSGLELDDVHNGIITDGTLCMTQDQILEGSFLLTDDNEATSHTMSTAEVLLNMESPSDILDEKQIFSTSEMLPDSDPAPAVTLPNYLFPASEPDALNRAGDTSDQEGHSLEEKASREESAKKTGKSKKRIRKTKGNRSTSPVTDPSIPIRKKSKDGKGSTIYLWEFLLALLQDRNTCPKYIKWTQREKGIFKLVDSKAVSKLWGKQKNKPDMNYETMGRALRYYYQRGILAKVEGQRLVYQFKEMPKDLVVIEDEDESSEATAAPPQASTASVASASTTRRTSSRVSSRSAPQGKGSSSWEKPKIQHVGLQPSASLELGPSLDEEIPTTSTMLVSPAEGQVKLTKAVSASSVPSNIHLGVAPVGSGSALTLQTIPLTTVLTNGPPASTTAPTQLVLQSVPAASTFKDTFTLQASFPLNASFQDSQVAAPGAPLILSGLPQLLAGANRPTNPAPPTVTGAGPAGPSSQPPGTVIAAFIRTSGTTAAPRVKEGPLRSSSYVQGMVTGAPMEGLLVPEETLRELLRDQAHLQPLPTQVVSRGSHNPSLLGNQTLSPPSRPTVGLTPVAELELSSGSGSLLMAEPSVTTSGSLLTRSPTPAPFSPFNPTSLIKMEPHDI
# CRX, sequence (O43186 whole entry): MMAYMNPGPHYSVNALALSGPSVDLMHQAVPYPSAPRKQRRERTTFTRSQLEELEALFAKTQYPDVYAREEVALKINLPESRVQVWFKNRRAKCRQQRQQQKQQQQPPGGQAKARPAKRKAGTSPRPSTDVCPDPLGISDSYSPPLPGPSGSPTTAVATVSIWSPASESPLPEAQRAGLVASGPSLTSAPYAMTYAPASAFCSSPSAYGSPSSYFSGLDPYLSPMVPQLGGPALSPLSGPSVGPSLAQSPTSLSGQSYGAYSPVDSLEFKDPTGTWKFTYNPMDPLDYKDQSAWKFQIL
# ETV1, sequence (P50549 whole entry): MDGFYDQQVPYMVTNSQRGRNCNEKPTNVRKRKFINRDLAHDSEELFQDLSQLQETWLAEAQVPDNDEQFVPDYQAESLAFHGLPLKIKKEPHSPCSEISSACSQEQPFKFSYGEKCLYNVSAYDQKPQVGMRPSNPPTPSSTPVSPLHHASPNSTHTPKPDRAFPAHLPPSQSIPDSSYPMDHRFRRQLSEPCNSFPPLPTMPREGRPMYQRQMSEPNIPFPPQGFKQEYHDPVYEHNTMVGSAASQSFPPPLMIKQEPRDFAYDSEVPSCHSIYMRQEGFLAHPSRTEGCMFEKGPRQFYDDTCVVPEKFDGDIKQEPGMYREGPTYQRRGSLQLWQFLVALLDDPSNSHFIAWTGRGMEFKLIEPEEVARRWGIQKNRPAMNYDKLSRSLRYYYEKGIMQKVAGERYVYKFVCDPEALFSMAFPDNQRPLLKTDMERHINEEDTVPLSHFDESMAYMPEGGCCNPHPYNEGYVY
sequence,measurement,setting,value
AGCTAC,binding signal,FEV,"1.23 fold enrichment (6-mer frequency, TF over GST control)"
same,binding signal,ETV5,"1.21 fold enrichment (6-mer frequency, TF over GST control)"
same,binding signal,HSF1,"1.04 fold enrichment (6-mer frequency, TF over GST control)"
same,binding signal,SPIC,"1.21 fold enrichment (6-mer frequency, TF over GST control)"
same,binding signal,ELF4,"1.12 fold enrichment (6-mer frequency, TF over GST control)"
same,binding signal,ELK4,"1.25 fold enrichment (6-mer frequency, TF over GST control)"
same,binding signal,ETV2,"1.03 fold enrichment (6-mer frequency, TF over GST control)"
same,binding signal,ELF3,"1.34 fold enrichment (6-mer frequency, TF over GST control)"
same,binding signal,CRX,"1.04 fold enrichment (6-mer frequency, TF over GST control)"
same,binding signal,ETV1,"1.21 fold enrichment (6-mer frequency, TF over GST control)"
same,binding signal,ERF,"1.25 fold enrichment (6-mer frequency, TF over GST control)"
same,binding signal,ETV3L,"1.14 fold enrichment (6-mer frequency, TF over GST control)"
same,binding signal,ETS2,"1.09 fold enrichment (6-mer frequency, TF over GST control)"
same,binding signal,SPDEF,"1.02 fold enrichment (6-mer frequency, TF over GST control)"
same,binding signal,ETV7,"1.31 fold enrichment (6-mer frequency, TF over GST control)"
same,binding signal,ELF5,"1.18 fold enrichment (6-mer frequency, TF over GST control)"
same,binding signal,ETV3,"1.17 fold enrichment (6-mer frequency, TF over GST control)"
same,binding signal,ETV6,"1.22 fold enrichment (6-mer frequency, TF over GST control)"
